About 83,000 compounds went through this panel and 20% of them were active in at least one assay; those are over-represented in the sample as a whole.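 Results are percent growth after 48 hours of single-concentration exposure. 100 means growth as in untreated cells, lower positive values show inhibition; negative values down to -100 show cell death.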 A number with no mark means an inactive call. Active and inactive are the calls of the source. Rule for the calls: active = growth percent below 10; inactive = the rest.

From PubChem BioAssay (NCI) come the findings set out here.

This experiment has as its system HL-60(TB) leukemia. The experiment is described as follows: NCI-60 one-dose screen, 48 h (100 = growth as untreated, 0 = no growth, -100 = all killed). The conditions noted are these: 10 µM unless noted.
As for `O=C(/C=C/C12c3ccccc3C(c3ccccc31)C1C(=O)NC(=O)C12)c1ccccn1` (stereo not given), the growth is -11.5% (active).

In the case of `CCCCCCNC(=O)Oc1ccc(/C(=C(/CC)Cc2ccccc2)c2ccc(OCCN3CCCCC3)cc2)cc1`, the growth is 75.1%.

With `CN(C)CSc1nc2ccccc2s1`, the growth was 101%.

For `Oc1ccccc1-c1nc2ccccn2c1NCCN1CCOCC1`, the growth was 102%.

Turning to `NS(=O)(=O)c1ccc(CCn2c(SCC(=O)N/N=C/c3cccnc3)nc3ccccc3c2=O)cc1`, the growth was 80.4%.

Regarding `Cc1ccc(/C=C2\Oc3ccc(O)c(O)c3C2=O)cc1`, the growth is 14.7%.

For the compound `CCN(CC)CCNC(=O)C(F)(F)C(F)(F)C(F)(F)F`, the growth was 108%.

As to `COc1ccc2nc3cc(Cl)ccc3c(NCCCCCN3CCCCC3)c2c1`, the growth is -42.2% (active).

Take `COc1cc(/C=C2\Oc3cc(OCC(=O)c4ccccc4)ccc3C2=O)cc(OC)c1OC`: the growth was 118%.

On to `Nc1nc2c(s1)CCc1c-2c(Br)n(Cc2ccccc2)c1Br`, for which the growth is 51.6%.

As to `Cc1ccc(NC(=O)Nc2c(Cl)cccc2Cl)cn1`, the growth was 71.3%.

Regarding `O=C1Nc2cc(Cl)ccc2/C1=C\c1c(-c2ccc(F)cc2)nc2ccccn12`, the growth was -46% (active).

`Cc1ccc(/C=C2\CNC/C(=C\c3ccc(C)cc3)C2=O)cc1`: the growth is -29.1% (active).

With `Oc1c(Cl)cc(Oc2cc(Cl)c(O)c(CN3CCOCC3)c2)cc1CN1CCOCC1`, the growth is 86.7%.

Consider `COc1ccc(-c2nc3sccn3c2/C=C/C(=O)c2cc(OC)c(OC)c(OC)c2)cc1`, for which the growth was 56.5%.

In the case of `O=C(Cn1cc(COc2ncnc3c2cnn3-c2ccccc2)nn1)Nc1cccc2ccccc12`, the growth was 101%.

For `Cc1ccc(S(=O)(=O)NCC[C@@H]2C[C@H]2c2cc3ccccc3s2)cc1`, the growth is 112%.

In the case of `O=C(Oc1ccccc1[N+](=O)[O-])C1CCCN1C(=O)OCc1ccccc1` (stereo not given), the growth is 58.9%.

Consider `Nc1[nH]nc(Nc2ccccc2)c1-c1nc2ccccc2s1`, for which the growth is 16.6%.

As to `O=c1c(/C=C/c2c(O)ccc3ccccc23)nnc2sc(-c3cccc([N+](=O)[O-])c3)nn12`, the growth is 11.2%.

Take `CO[C@@]12C=C[C@@]34CCC(=O)N3c3ccccc3[C@@H](O1)C4C2`: the growth is 96.9%.

Take `CCCCc1ccc(NS(=O)(=O)c2cc3c4c(c2)CCN4C(=O)CC3)cc1`: the growth is -23.6% (active).

Take `Nc1ncc(-c2ccc3ncnc(Nc4ccc(F)c(Cl)c4)c3c2)cn1`: the growth was 103%.

Take `N#Cc1cnn2c(-c3ccc(Cl)cc3)nc(NCCc3ccccc3)nc12`: the growth is 85.1%.

Regarding `O=C(c1nnc(Nc2ccccc2Br)o1)c1c[nH]c2ccccc12`, the growth is 103%.

Regarding `CNC(=O)c1cc(Oc2ccc3c(c2)sc2nc(-c4ccc(Cl)cc4)cn23)ccn1`, the growth is 88.4%.

Regarding `Cc1ccc(N)c(O)c1`, the growth was 128%.

On to `O=C(O)c1cccc([N+](=O)[O-])c1/C=C/c1ccccc1`, for which the growth was 97.4%.

Turning to `O=C1C=C[C@]2(C[C@@H](c3cccc(C(F)(F)F)c3)O[C@@H](c3cccc(C(F)(F)F)c3)O2)O1`, the growth is 8.74% (active).

Turning to `Clc1ccc(Nc2nccc(Nc3ccc4[nH]ncc4c3)n2)cc1`, the growth is 51.5%.

As for `O=[N+]([O-])c1ccccc1C(O)Cc1ccc2ccccc2n1` (stereo not given), the growth is 107%.

Consider `O=C(O)[C@@H](Cc1ccc2ccccc2c1)NC(=O)n1c2ccccc2c2ccccc21`, for which the growth is 6.8% (active).

In the case of `O=C1/C(=C/c2ccc(Cl)cc2Cl)CN(S(=O)(=O)c2ccccc2)C/C1=C\c1ccc(Cl)cc1Cl`, the growth is 11%.

As to `O=C1N=c2ccccc2=C1c1sc(=Nc2ccccc2)n(Nc2ccccc2)c1O`, the growth was 97.5%.

As to `COc1ccc(-c2cc3c(oc2=O)-c2ccccc2OC3OC(C)=O)cc1` (stereo not given), the growth is 85.8%.

Regarding `COc1cc(/C=C2\CCC/C(=C\c3ccc(OCC4CO4)c(OC)c3)C2=O)ccc1OCC1CO1` (stereo not given), the growth is -3.96% (active).

With `CC(=O)OCC(=O)C1CCC=CC1OC(C)=O` (stereo not given), the growth was 99.3%.

As for `CO[C@H]1C[C@@H]2CC[C@@H](C)[C@@](O)(O2)C(=O)C(=O)N2CCCC[C@H]2C(=O)O[C@H]([C@H](C)C[C@@H]2CC[C@@H](OC(=O)C(C)(CO)CO)[C@H](OC)C2)CC(=O)[C@H](C)/C=C(\C)[C@@H](O)[C@@H](OC)C(=O)[C@H](C)C[C@H](C)\C=C/C=C/C=C/1C`, the growth is -11.9% (active).

Turning to `CCOC(=O)c1c(-c2ccc(Cl)cc2)c(C#N)c(=O)n(-c2ccccc2CC)c1N`, the growth is 144%.

With `CCOC(=O)C1=C(C)N=C2Sc3cccc(OC)c3N2[C@H]1c1ccccn1`, the growth is 105%.
